Experimental data from PubChem BioAssay (Tox21).
Records with an inconclusive call do not appear. The source made the active and inactive calls. Unless noted, the call rests on the fitted dose curve; in most records, active means well fitted curve in the direction sought with a large enough effect in the repeat runs; inconclusive means weak or mixed curves; inactive means no such curve, though single readings can be large; an effect the other way counts as inactive or inconclusive.

Experiments:
[1] = qHTS assay for small molecule agonists of the p53 signaling pathway (AID 651631; calls by dose curve; further: nearly all actives have a fitted effect of over 15% in size)
How it was run: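 Readout was fluorescence from the LiveBLAzer FRET substrate, applied for 2 h at room temperature after 16 h compound exposure at 37 °C. Cells were the p53RE-bla HCT-116 line, with beta-lactamase driven by p53 response elements.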

[2] = qHTS assay for small molecules that induce genotoxicity in human embryonic kidney cells expressing luciferase-tagged ATAD5 (AID 651632); further: nearly all actives have a fitted effect of over 15% in size
How it was run: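 Luminescence read-out: after 16 hr compound exposure at 37C, ATAD5-luciferase HEK293T cells received Amplite, 30 min RT, then CCD imaging. A rise in signal marks genotoxic stress.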

[3] = qHTS assay for small molecule agonists of the p53 signaling pathway - cell viability (AID 651633; calls by dose curve; further: series mostly up to about 83 µM; nearly all actives have a fitted effect of over 30% in size)
How it was run: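 p53RE-bla cells, seeded at 4,000 per well and rested 5 h at 37 C/5% CO2, received compounds in DMSO for 16 h at 37 C. CellTiter-Glo was then added, and luminescence was read after 30 min at room temperature to gauge cytotoxicity.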

[4] = qHTS assay for small molecules that induce genotoxicity in human embryonic kidney cells expressing luciferase-tagged ATAD5 - cell viability (AID 651634; calls by dose curve; further: nearly all actives have a fitted effect of over 25% in size)
How it was run: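 HEK293T ATAD5-luc cells, 2,000/well; compound 15.5 hr, 37C/5% CO2; CellTiter-Fluor 30 min, 37C; fluorescence read.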

[5] = qHTS assay for small molecule disruptors of the mitochondrial membrane potential - cell viability (AID 720634; calls by dose curve;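 further: human HepG2 liver cancer cells; series mostly up to about 83 µM; nearly all actives have a fitted effect of over 20% in size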)
How it was run: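 Luminescence from CellTiter-Glo (ATP content) gave viability in HepG2 cells, read in the same wells as the MMP dye assay after 1 hr compound exposure at 37 C.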

[6] = qHTS assay to test for compound auto fluorescence at 535 nm (green) in HepG2 cells (AID 720675)
[7] = qHTS assay to test for compound auto fluorescence at 460 nm (blue) in HEK293 cells (AID 720678)
How it was run: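 Blue-channel (Ex/Em 405/460 nm) intensity measured in HEK293 cultures after overnight compound exposure at 37C; signal expressed relative to triamterene. Cells plated 2,000 per well in 10% dialyzed FBS medium and allowed 4-5 hr to attach.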

[8] = qHTS assay to test for compound auto fluorescence at 590 nm (red) in HEK293 cells (AID 720679)
How it was run: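 Red-channel autofluorescence (Ex/Em 540/590 nm; Rose Bengal sodium reference) was measured after overnight 37C, 5% CO2 exposure of attached HEK293 cells, 2,000 per well in medium with 10% dialyzed FBS.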

[9] = qHTS assay to test for compound auto fluorescence at 535 nm (green) in HEK293 cells (AID 720680)
[10] = qHTS assay to test for compound auto fluorescence at 460 nm (blue) in HEK293 cell free culture (AID 720681)
How it was run: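 Test compounds were pinned into cell-free culture medium (DMEM with 10% FBS) and fluorescence was read directly at Ex/Em 405/460 nm. Signals were expressed as fluorescence equivalents of triamterene, with DMSO vehicle as control.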

[11] = qHTS assay to test for compound auto fluorescence at 535 nm (green) in HEK293 cell free culture (AID 720682)
How it was run: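 Compounds were pin-transferred into cell-free DMEM with 10% FBS, and green fluorescence was read at excitation 485 nm and emission 535 nm. Intensities were expressed as fluorescein-equivalent values.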

[12] = qHTS assay to test for compound auto fluorescence at 590 nm (red) in HEK293 cell free culture (AID 720683)
How it was run: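 Tox21 10K library compounds were pinned into cell-free DMEM with 10% FBS and fluorescence was read at excitation 540 nm. Activity is expressed as Rose Bengal sodium equivalency.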

[13] = qHTS assay to test for compound auto fluorescence at 460 nm (blue) in HepG2 cell free culture (AID 720685)
How it was run: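 Cell-free plates of MEM plus 10% FBS received 23 nL compound or DMSO vehicle; blue-channel (405/460 nm) intensity scored against triamterene as reference fluorophore.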

[14] = qHTS assay to test for compound auto fluorescence at 535 nm (green) in HepG2 cell free culture (AID 720686)
[15] = qHTS assay to test for compound auto fluorescence at 460 nm (blue) in HepG2 cells (AID 720687)
How it was run: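 Cells (2,000/well in MEM with 10% FBS) attached overnight at 37 C, then were exposed to compound or DMSO for 1 hr at 37 C, 5% CO2. Fluorescence read at Ex/Em 405/460 nm, expressed as triamterene-equivalent signal.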

[16] = molecular target: Glucocorticoid receptor (Homo sapiens) (UniProt P04150); assay: qHTS assay to identify small molecule agonists of the glucocorticoid receptor (GR) signaling pathway (AID 720691; active means well fitted activation curve with a large enough effect in the signal ratio in the repeat runs, not every such curve was filed as active; the % refers to the signal ratio)
Glucocorticoid receptor (Homo sapiens), sequence (P04150 whole entry, looked up): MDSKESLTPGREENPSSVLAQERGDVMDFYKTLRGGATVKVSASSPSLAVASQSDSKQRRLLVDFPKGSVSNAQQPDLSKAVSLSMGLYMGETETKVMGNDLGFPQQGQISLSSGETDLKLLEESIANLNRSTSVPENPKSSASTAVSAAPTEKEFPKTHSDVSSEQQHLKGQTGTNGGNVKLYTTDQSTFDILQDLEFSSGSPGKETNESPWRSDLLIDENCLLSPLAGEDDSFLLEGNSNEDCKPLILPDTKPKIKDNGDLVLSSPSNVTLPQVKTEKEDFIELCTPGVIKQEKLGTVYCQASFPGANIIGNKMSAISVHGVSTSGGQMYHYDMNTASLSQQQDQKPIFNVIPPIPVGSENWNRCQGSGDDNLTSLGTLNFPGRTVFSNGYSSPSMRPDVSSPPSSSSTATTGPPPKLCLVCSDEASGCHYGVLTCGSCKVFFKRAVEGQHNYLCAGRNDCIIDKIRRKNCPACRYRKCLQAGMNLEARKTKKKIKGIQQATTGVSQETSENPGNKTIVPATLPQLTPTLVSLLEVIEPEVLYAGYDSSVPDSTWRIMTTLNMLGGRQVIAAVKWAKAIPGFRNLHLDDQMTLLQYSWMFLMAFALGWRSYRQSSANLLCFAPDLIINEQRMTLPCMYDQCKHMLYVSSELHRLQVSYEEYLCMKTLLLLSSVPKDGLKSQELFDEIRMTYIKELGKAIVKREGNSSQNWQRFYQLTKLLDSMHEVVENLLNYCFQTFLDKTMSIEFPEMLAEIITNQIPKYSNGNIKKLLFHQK
How it was run: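 HeLa GR-bla reporter line; cells pre-incubated 4 h, compound in DMSO 18 h at 37 C; LiveBLAzer B/G FRET substrate 2 h RT; fluorescence intensity read-out.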

[17] = qHTS assay to test for compound auto fluorescence at 590 nm (red) in HepG2 cells (AID 720674)
How it was run: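 Rose Bengal sodium served as the red fluorophore standard. HepG2 monolayers (overnight attachment, MEM with 10% FBS) were exposed to test compounds for 1 hr at 37 C and read at Ex 540/Em 590 nm.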

[18] = qHTS assay for small molecule disruptors of the mitochondrial membrane potential (AID 720635)
How it was run: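 HepG2 cells (2,000/well) attached overnight at 37C, then took compound for 1 hr at 37C, 5% CO2. Mito-MPS dye was added for 30 min; fluorescence was read at 490/535 nm (monomers) and 540/590 nm (aggregates).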

[19] = qHTS assay to test for compound auto fluorescence at 590 nm (red) in HepG2 cell free culture (AID 720684)
How it was run: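 Ex 540 / Em 590 nm read of compound in cell-free MEM (10% FBS). Rose Bengal sodium reference.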

[20] = molecular target: Glucocorticoid receptor (Homo sapiens) (UniProt P04150); assay: qHTS assay to identify small molecule antagonists of the glucocorticoid receptor (GR) signaling pathway (AID 720692; active means well fitted inhibition curve with a large enough effect in the signal ratio in the repeat runs, not every such curve was filed as active; the % refers to the signal ratio)
How it was run: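 Read-out: beta-lactamase FRET substrate fluorescence, 2 h at room temperature, in HeLa cells stably carrying a GRE-driven bla reporter. Compounds were co-incubated with 5 nM dexamethasone agonist (final) for 18 h at 37 C.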
On the % scale 0 is the no-effect control and ±100 the full control effect.

CC(C)C[P+](C)(CC(C)C)CC(C)C
inactive: Potency [1] | Potency [2] | outcome [3] | outcome [4] | outcome [5] | outcome [6] | outcome [7] | outcome [8] | outcome [9] | outcome [10] | outcome [11] | outcome [12] | outcome [13] | outcome [14] | outcome [15] | Potency [16]

C/C=C(\C)C=O
inactive: Potency [1] | Potency [2] | outcome [3] | outcome [4] | outcome [17] | outcome [6] | outcome [7] | outcome [8] | outcome [9] | outcome [10] | outcome [11] | outcome [12] | outcome [13] | outcome [14] | outcome [15]

CCCCc1ccc(Cl)cc1
inactive: Potency [1] | outcome [3] | outcome [4] | outcome [5] | Potency [18] | outcome [17] | outcome [6] | outcome [7] | outcome [8] | outcome [9] | outcome [10] | outcome [11] | outcome [12] | outcome [19] | outcome [13] | outcome [14] | outcome [15]

C=C(C)C(=O)OCCOC1CC2CC1C1C=CCC21 (stereo unspecified)
inactive: Potency [1] | outcome [3] | outcome [4] | outcome [5] | outcome [17] | outcome [6] | outcome [7] | outcome [8] | outcome [9] | outcome [10] | outcome [11] | outcome [12] | outcome [19] | outcome [13] | outcome [14] | outcome [15]

Cc1cc(C)c(N)c(Cl)c1
inactive: Potency [1] | Potency [2] | outcome [3] | outcome [4] | outcome [5] | outcome [6] | outcome [7] | outcome [8] | outcome [9] | outcome [10] | outcome [11] | outcome [12] | outcome [13] | outcome [14] | outcome [15] | Potency [16] | outcome [20]

CC(C)c1cc(C(C)C)cc(C(C)C)c1
inactive: Potency [1] | outcome [3] | outcome [4] | outcome [5] | Potency [18] | outcome [17] | outcome [6] | outcome [7] | outcome [8] | outcome [9] | outcome [10] | outcome [11] | outcome [12] | outcome [19] | outcome [13] | outcome [14] | outcome [15] | Potency [16] | outcome [20]

CCCCCCCOC(C)=O
inactive: Potency [1] | outcome [3] | outcome [4] | outcome [5] | Potency [18] | outcome [17] | outcome [6] | outcome [7] | outcome [9] | outcome [10] | outcome [11] | outcome [12] | outcome [19] | outcome [13] | outcome [14] | outcome [15]

Cc1cc(N)no1
inactive: Potency [1] | Potency [2] | outcome [3] | outcome [4] | outcome [5] | outcome [6] | outcome [7] | outcome [8] | outcome [9] | outcome [10] | outcome [11] | outcome [12] | outcome [19] | outcome [13] | outcome [14] | outcome [15] | Potency [16] | outcome [20]

CCCc1ccc(O)c(OC)c1
inactive: Potency [1] | outcome [3] | outcome [4] | outcome [5] | Potency [18] | outcome [17] | outcome [6] | outcome [7] | outcome [8] | outcome [9] | outcome [10] | outcome [11] | outcome [12] | outcome [19] | outcome [13] | outcome [14] | outcome [15] | Potency [16] | outcome [20]

CCCCCCCCCCCCCCCC(=O)OC
inactive: Potency [1] | Potency [2] | outcome [3] | outcome [4] | fluorescence, relative to Rose Bengal [17] 0.0004% [at 18.6 µM] | fluorescence, % of fluorescein control [6] -0.0233% [at 18.6 µM] | fluorescence, % of triamterene [7] 0.179% [at 18.6 µM] | fluorescence, % of fluorescent control [8] -0.225% [at 18.6 µM] | fluorescence, % of fluorescein [9] -0.0119% [at 18.6 µM] | fluorescence, % of fluorescent control [10] -0.0484% [at 18.6 µM] | activity change [11] -0.0305% [at 18.6 µM] | fluorescence, % of fluorescent control [12] -0.033% [at 18.6 µM] | fluorescence, % of Rose Bengal [19] 0.0231% [at 18.6 µM] | fluorescence, % of fluorescent control [13] -0.0427% [at 18.6 µM] | fluorescence, % of fluorescein control [14] -0.0231% [at 18.6 µM] | fluorescence, % of fluorescent control [15] 0.0931% [at 18.6 µM] | Potency [16] | outcome [20]

CN(C)CCCN(C)C
inactive: activation [1] 3.19% [at 8.3 µM] | activation [2] -0.426% [at 8.08 µM] | activity change, negative = cytotoxicity [3] 10.5% [at 8.08 µM] | activity, negative = cytotoxicity [4] 29.6% [at 8.08 µM] | activity change, negative = cytotoxicity [5] 7.6% [at 8.08 µM] | fluorescence, % of fluorescein control [6] -0.223% [at 3.72 µM] | fluorescence, % of triamterene [7] -0.32% [at 3.72 µM] | fluorescence, % of fluorescent control [8] -0.954% [at 3.72 µM] | fluorescence, % of fluorescein [9] -0.137% [at 3.72 µM] | fluorescence, % of fluorescent control [10] -0.55% [at 3.72 µM] | activity change [11] -0.2% [at 3.72 µM] | fluorescence, % of fluorescent control [12] -0.816% [at 3.72 µM] | fluorescence, % of Rose Bengal [19] -0.0354% [at 3.72 µM] | fluorescence, % of fluorescent control [13] -0.358% [at 3.72 µM] | fluorescence, % of fluorescein control [14] -0.197% [at 3.72 µM] | fluorescence, % of fluorescent control [15] -0.76% [at 3.72 µM] | activation [16] -0.0659% [at 6.9 µM] | activity change, negative = inhibition [20] 10.4% [at 7.04 µM]

CCNC(=O)C(C)OC(=O)Nc1ccccc1 (stereo unspecified)
inactive: Potency [1] | Potency [2] | outcome [3] | outcome [4] | outcome [5] | outcome [6] | outcome [7] | outcome [8] | outcome [9] | outcome [10] | outcome [11] | outcome [12] | outcome [13] | outcome [14] | outcome [15] | Potency [16] | outcome [20]
